Assay results: PubChem BioAssay (NCATS)
Records with an inconclusive call do not appear. Activity calls are given as the source filed them. The call rests on the fitted dose curve; in most records, active means well fitted cell-killing curve with a large enough effect; inconclusive means small, poorly fitted or top-dose-only effect, or effect the other way; inactive means no such curve, though single readings can be large or run the other way.

Assay: Quantitative High-Throughput drug screen in 47 multiple myeloma cell lines against the NCATS MIPE library collection: LP1_DSMZ cell viability assay (AID 1918982); further: nearly all actives have a fitted effect of over 35% in size
Details: LP1 myeloma viability, CellTiter-Glo ATP luminescence, 48 h; series mostly up to 45.8 µM; viability (% of control): at the top concentration
Method in brief: (§1)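 500 cells/well per myeloma line exposed to pinned MIPE 4.0 compounds for 48 h at 37 °C, 5% CO2. Viability read as ATP by CellTiter-Glo luminescence, normalised to DMSO-only (100%) and media-only (0%) wells.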
Potency means the concentration at half of the fitted maximal effect.

Compound | viability (% of control) | Potency
CCOC(=O)c1ncn2c1CN(C)C(=O)c1cc(F)ccc1-2 | 96.7% (inactive) | –
CC(C)(Oc1ccc(C2CC2(Cl)Cl)cc1)C(=O)O (configuration not stated) | 94.5% [at 92.2 µM] (inactive) | –
COc1cc2nc(N3CCN(C(=O)C4COc5ccccc5O4)CC3)nc(N)c2cc1OC (configuration not stated) | – | 11.8 µM (active)
CN1C(C(=O)Nc2ccccn2)=C(O)c2ccccc2S1(=O)=O | 117% (inactive) | –
Cn1c(=O)c2c(ncn2C)n(C)c1=O | 84.1% (inactive) | –
CCOC(=O)Nc1ccc(NCc2ccc(F)cc2)nc1N | 81.1% (inactive) | –
Cc1cnc(C(=O)NCCc2ccc(S(=O)(=O)NC(=O)NC3CCCCC3)cc2)cn1 | – | 20.9 µM (active)
CC(C)(C)C(=O)Oc1ccc(S(=O)(=O)Nc2ccccc2C(=O)NCC(=O)O)cc1 | 99.2% (inactive) | –
Cc1ccc(C(=O)Nc2ccc(S(=O)(=O)O)c3cc(S(=O)(=O)O)cc(S(=O)(=O)O)c23)cc1NC(=O)c1cccc(NC(=O)Nc2cccc(C(=O)Nc3cc(C(=O)Nc4ccc(S(=O)(=O)O)c5cc(S(=O)(=O)O)cc(S(=O)(=O)O)c45)ccc3C)c2)c1 | 96.7% (inactive) | –
CC(C)C(=O)Nc1ccc([N+](=O)[O-])c(C(F)(F)F)c1 | 100% (inactive) | –
COC(=O)Nc1nc2ccc(C(=O)c3cccs3)cc2[nH]1 | – | 0.0105 µM (active)
Cc1ccccc1N1C(=O)c2cc(S(N)(=O)=O)c(Cl)cc2NC1C (configuration not stated) | 105% (inactive) | –
CC12CC3CC(C)(C1)CC(N)(C3)C2 | 116% (inactive) | –
O=C(c1ccc(F)cc1)C1CCN(CCn2c(=O)[nH]c3ccccc3c2=O)CC1 | 110% (inactive) | –
NCCCCCC(=O)O | 115% (inactive) | –
C[C@@H]1CC(=O)NN=C1c1ccc(NN=C(C#N)C#N)cc1 | – | 20.9 µM (active)
Cc1cc(C(C)(C)C)c(O)c(C)c1CC1=NCCN1 | 113% (inactive) | –
NCCS(=O)(=O)O | 91.2% (inactive) | –
CN(C)c1nc(N(C)C)nc(N(C)C)n1 | 117% (inactive) | –

Assay: Quantitative High-Throughput drug screen in 47 multiple myeloma cell lines against the NCATS MIPE library collection: KMS28PE_JCRB cell viability assay (AID 1918983); further: nearly all actives have a fitted effect of over 35% in size
Details: KMS28PE multiple myeloma viability, CellTiter-Glo ATP, 48 h; series mostly up to 45.8 µM; viability, % of DMSO control: at the top concentration
Method in brief: as §1

Compound | viability, % of DMSO control | Potency
CCOC(=O)c1ncn2c1CN(C)C(=O)c1cc(F)ccc1-2 | 121% (inactive) | –
O=C(CCCN1CCC(O)(c2ccc(Cl)cc2)CC1)c1ccc(F)cc1 | – | 16.6 µM (active)
CCCNCC(O)COc1ccccc1C(=O)CCc1ccccc1 (configuration not stated) | 92.1% (inactive) | –
CC(C)(Oc1ccc(C2CC2(Cl)Cl)cc1)C(=O)O (configuration not stated) | 146% [at 92.2 µM] (inactive) | –
COc1cc2nc(N3CCN(C(=O)C4COc5ccccc5O4)CC3)nc(N)c2cc1OC (configuration not stated) | – | 23.5 µM (active)
CN1C(C(=O)Nc2ccccn2)=C(O)c2ccccc2S1(=O)=O | 136% (inactive) | –
NCCc1cnc[nH]1 | 150% (inactive) | –
Cn1c(=O)c2c(ncn2C)n(C)c1=O | 107% (inactive) | –
CC1(CN2CCC(n3c(=O)[nH]c4ccccc43)CC2)OCc2ccccc2-n2cccc21 (configuration not stated) | – | 14.8 µM (active)
CN(Cc1cnc2nc(N)nc(N)c2n1)c1ccc(C(=O)N[C@@H](CCC(=O)O)C(=O)O)cc1 | – | 16.6 µM (active)
CCC1(C)CC(=O)NC1=O (configuration not stated) | 118% (inactive) | –
CCOC(=O)Nc1ccc(NCc2ccc(F)cc2)nc1N | 130% (inactive) | –
CC(C)(C)C(=O)Oc1ccc(S(=O)(=O)Nc2ccccc2C(=O)NCC(=O)O)cc1 | 140% (inactive) | –
COC(=O)Nc1nc2ccc(C(=O)c3cccs3)cc2[nH]1 | – | 0.0059 µM (active)
Cc1ccccc1N1C(=O)c2cc(S(N)(=O)=O)c(Cl)cc2NC1C (configuration not stated) | 120% (inactive) | –
CC12CC3CC(C)(C1)CC(N)(C3)C2 | 140% (inactive) | –
O=C(c1ccc(F)cc1)C1CCN(CCn2c(=O)[nH]c3ccccc3c2=O)CC1 | 107% (inactive) | –
OCCN(CCO)c1nc(N2CCCCC2)c2nc(N(CCO)CCO)nc(N3CCCCC3)c2n1 | – | 20.9 µM (active)
NCCCCCC(=O)O | 128% (inactive) | –
Clc1ccc(C(c2ccccc2Cl)C(Cl)Cl)cc1 (configuration not stated) | – | 23.5 µM (active)
C[C@@H]1CC(=O)NN=C1c1ccc(NN=C(C#N)C#N)cc1 | – | 23.5 µM (active)
Fc1ccc([C@@H]2CCNC[C@H]2COc2ccc3c(c2)OCO3)cc1 | – | 20.9 µM (active)
Cc1cc(C(C)(C)C)c(O)c(C)c1CC1=NCCN1 | 124% (inactive) | –
NCCS(=O)(=O)O | 99.9% (inactive) | –
CN(C)c1nc(N(C)C)nc(N(C)C)n1 | – | 23.5 µM (active)

Assay: Quantitative High-Throughput drug screen in 47 multiple myeloma cell lines against the NCATS MIPE library collection: L363_DSMZ cell viability assay (AID 1918984); further: nearly all actives have a fitted effect of over 40% in size
Details: L363 myeloma viability, CellTiter-Glo ATP luminescence, 48 h; series mostly up to 45.8 µM; viability (% of control): at the top concentration
Method in brief: as §1

Compound | viability (% of control) | Potency
COc1cc2nc(N3CCN(C(=O)C4COc5ccccc5O4)CC3)nc(N)c2cc1OC (configuration not stated) | 108% (inactive) | –
CN1C(C(=O)Nc2ccccn2)=C(O)c2ccccc2S1(=O)=O | 72.9% (inactive) | –
Cn1c(=O)c2c(ncn2C)n(C)c1=O | 82.4% (inactive) | –
CC1(CN2CCC(n3c(=O)[nH]c4ccccc43)CC2)OCc2ccccc2-n2cccc21 (configuration not stated) | 70.5% (inactive) | –
CC(C)(C)C(=O)Oc1ccc(S(=O)(=O)Nc2ccccc2C(=O)NCC(=O)O)cc1 | 93.5% (inactive) | –
Cc1ccc(C(=O)Nc2ccc(S(=O)(=O)O)c3cc(S(=O)(=O)O)cc(S(=O)(=O)O)c23)cc1NC(=O)c1cccc(NC(=O)Nc2cccc(C(=O)Nc3cc(C(=O)Nc4ccc(S(=O)(=O)O)c5cc(S(=O)(=O)O)cc(S(=O)(=O)O)c45)ccc3C)c2)c1 | 96.2% (inactive) | –
COC(=O)Nc1nc2ccc(C(=O)c3cccs3)cc2[nH]1 | – | 0.001 µM (active)
O=C(c1ccc(F)cc1)C1CCN(CCn2c(=O)[nH]c3ccccc3c2=O)CC1 | 101% (inactive) | –
NCCCCCC(=O)O | 116% (inactive) | –
Clc1ccc(C(c2ccccc2Cl)C(Cl)Cl)cc1 (configuration not stated) | 91% (inactive) | –
C[C@@H]1CC(=O)NN=C1c1ccc(NN=C(C#N)C#N)cc1 | 90.4% (inactive) | –
Cc1cc(C(C)(C)C)c(O)c(C)c1CC1=NCCN1 | 126% (inactive) | –
CN(C)c1nc(N(C)C)nc(N(C)C)n1 | 76.2% (inactive) | –
